What is called AC50 is the midpoint of the concentration-response curve, whichever way the signal moves.

Each structure is given as a SMILES string. Hit rate of the full screen: of about 16,000 compounds, about 4,000 (25%) were called active. Not shown: some 26% with an inconclusive outcome. The list is a sample of the results. Unmarked numbers belong to inactive results. Calls follow the shape of the dose curve; as a rule, active = well fitted curve in the direction sought with a large enough effect; inconclusive = small, poorly fitted or top-dose-only effect, or effect the other way; inactive = no such curve, though single readings can be large or run the other way.
% is scaled to controls: 0 for no effect and ±100 for the full control effect.

In the assay the target is Cytochrome P450 2C9 (Homo sapiens) (UniProt P11712). In words: Cytochrome panel assay with activity outcomes. The conditions noted are these: recombinant CYP, pro-luciferin dealkylation, luminescence, p450-cyp2c9; series mostly up to 57.1 µM.
Chain of Cytochrome P450 2C9 (Homo sapiens) (P11712 whole entry, looked up): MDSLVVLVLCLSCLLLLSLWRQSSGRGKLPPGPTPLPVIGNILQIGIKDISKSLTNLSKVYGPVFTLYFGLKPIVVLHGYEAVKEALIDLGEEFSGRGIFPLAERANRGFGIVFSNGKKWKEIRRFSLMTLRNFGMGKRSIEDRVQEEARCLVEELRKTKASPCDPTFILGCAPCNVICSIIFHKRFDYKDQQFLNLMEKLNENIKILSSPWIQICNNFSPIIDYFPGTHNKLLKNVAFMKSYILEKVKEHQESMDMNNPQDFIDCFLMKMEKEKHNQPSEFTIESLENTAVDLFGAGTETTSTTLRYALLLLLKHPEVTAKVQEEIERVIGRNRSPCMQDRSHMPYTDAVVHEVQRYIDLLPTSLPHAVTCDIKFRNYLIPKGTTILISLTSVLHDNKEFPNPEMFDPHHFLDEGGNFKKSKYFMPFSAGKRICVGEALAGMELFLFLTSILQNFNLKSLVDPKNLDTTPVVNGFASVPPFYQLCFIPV
On to `Cc1cc(NC(=O)NC(=O)c2ccc(F)cc2F)n[nH]1`, for which the AC50 result is “inactive”.
Still for that read-out and setting: as for `COc1ccc(C2C(C#N)=C(N)OC3=C2C(=O)CC(C)(C)C3)c([N+](=O)[O-])c1OC` (stereo not given), the figure is 1 µM (active).
Regarding `CC(C)CO/N=C1/C[C@@H](O)[C@@H](O)[C@@H]2[C@@H]3C(=O)N(Cc4ccc5c(c4)OCO5)C(=O)[C@H]3CC[C@@H]12`, the activity, negative = inhibition was -17.6% [at 11.4 µM].
Same read-out and setting: then `CN1CCCC[C@@H]1CCN1CCCCC1`, with -2.28% [at 11.4 µM].
Regarding `CN1CCN(c2ccnc(-c3ccoc3)n2)CC1`, the activity, negative = inhibition is 4.59% [at 2.29 µM].
In the case of `OCCCNCc1ccccn1`, the activity, negative = inhibition is 9.34% [at 11.4 µM].
As for `FC(F)(F)c1ccccc1-c1nccc(NCc2cccs2)n1`, the activity, negative = inhibition was -24.4% [at 2.29 µM].
As for `COc1cccc(Nc2nc(-c3ccc(O)cc3)cs2)c1`, the AC50 is 3.98 µM (active).
Same read-out and setting: then `C#CC[N+](CC)(CC)CC#Cc1cccc(Cl)c1`, with “inactive”; and `O=C(NCCc1c[nH]c2ccccc12)[C@@H]1C[C@H]1[C@@H](NP(=O)(c1ccccc1)c1ccccc1)c1ccccc1`, with 0.251 µM (active); and `O=C1N=C(N2CCOCC2)S/C1=C\C=C/c1ccccc1`, with “inactive”.
Same read-out and setting: as for `CCCc1nnc(SCC(=O)N2C(C)CCCC2C)n1CCCOC` (stereo not given), the entry is “inactive”.
On the same count and under the same terms, then `CCOC(=O)c1cnc2ccc(C)cc2c1Sc1ccccc1C(=O)OC`, with 1.41 µM (active); and `COc1ccc(C2N(c3ccccn3)C(=O)C3CCCN32)c(OC)c1` (stereo not given), with “inactive”.
In the case of `CN(C)CC/C=C1\c2ccccc2Sc2ccc(Cl)cc21`, the AC50 entry is “inactive”.
Regarding `CCOC(=O)c1c(CC(C)C)csc1NC=O`, the concentration at half-maximal activity (AC50) is 10 µM (active).
Consider `CS(=O)(=O)N1CCC2(CC1)CN(Cc1cc(C(F)(F)F)cc(C(F)(F)F)c1)C2`, for which the AC50 entry is “inactive”.
With `COc1cc(NS(=O)(=O)c2ccc(N)cc2)ncn1`, the AC50 result is “inactive”.
For the compound `CCn1c(/C=C2/C(=O)N(C)c3ccccc32)nc2ccccc2c1=O`, the concentration at half-maximal activity (AC50) is 10 µM (active).
With `CCN=C1NN=C(c2ccc(C)cc2)CS1`, the concentration at half-maximal activity (AC50) was 6.31 µM (active).
Still for that read-out and setting: as for `O=C(Nc1cccc(C(=O)Nc2ccc(S(=O)(=O)O)c3cc(S(=O)(=O)O)cc(S(=O)(=O)O)c23)c1)Nc1cccc(C(=O)Nc2ccc(S(=O)(=O)O)c3cc(S(=O)(=O)O)cc(S(=O)(=O)O)c23)c1`, the entry is “inactive”.
Same read-out and setting: as for `CC(C)Cn1c(-c2ccc(Cl)cc2)cnc1SCC(=O)N1CCOCC1`, the figure is 14.1 µM (active); as for `C/C(=N\OC(=O)c1ccc(F)cc1)c1nccs1`, “inactive”.
In the case of `CN(C)S(=O)(=O)Nc1ccccn1`, the activity, negative = inhibition is 0.0893% [at 11.4 µM].
As to `Cc1noc(C)c1-c1nccc(NCCN2CCOCC2)n1`, the activity, negative = inhibition was 3.29% [at 2.29 µM].
Take `CCN1CCCC1CNC(=O)CCNC(=O)c1cc(OC)c(OC)c(OC)c1` (stereo not given): the AC50 result is “inactive”.
Take `CCOC(=O)c1c(C)[nH]c(C)c1C(=O)COC(=O)c1ccc(S(=O)(=O)N(CC)CC)cc1`: the half-maximal activity concentration (AC50) was 0.355 µM (active).
Still for that read-out and setting: as for `O=C(NC12CC3CC(CC(C3)C1)C2)C12CC3CC(C1)CC(n1cnc(Cl)n1)(C3)C2`, the figure is 12.6 µM (active); as for `O=C(Nc1cccc(F)c1)N1CCCC2(CCN(C(=O)c3cnccn3)CC2)C1`, “inactive”; as for `CC(C)c1cccc2nc3c(c(C(C)(C)C)c12)Cn1c-3cccc1=O`, 10 µM (active).
The same measure, in the same setting: then `N#C/C(=C\c1ccc(O)c(O)c1)C(=O)NCCc1ccccc1`, with “inactive”; and `O=[N+]([O-])c1cccc(-c2nc(-c3cccs3)c(-c3cccs3)[nH]2)c1`, with 1.58 µM (active); and `Cc1cc(C)nc(Nc2n[nH]c(COc3ccc4ccccc4c3)n2)n1`, with “inactive”.
As for `Cn1c(=O)n(-c2ccc(Cl)cc2)c(=O)c2c3c(sc21)COC(C)(C)C3`, the concentration at half-maximal activity (AC50) was 10 µM (active).
Turning to `CN1CCc2cc(Cl)c(O)cc2[C@H](c2ccccc2)C1`, the AC50 result is “inactive”.
For the compound `O=C(O)[C@@H](O)[C@@H](O)[C@@H](O[C@H]1O[C@@H](CO)[C@@H](O)[C@@H](O)[C@@H]1O)[C@@H](O)CO`, the AC50 entry was “inactive”.
Same read-out and setting: as for `N#Cc1cccc(NC(=O)N2CCC3(CC2)CCN(C(=O)c2ccco2)CC3)c1`, the entry is “inactive”.
Same read-out and setting: as for `CCN(C(=O)COc1cc(=O)n(C)c2ccccc12)c1cccc(Cl)c1`, the figure is 7.94 µM (active).
Regarding `Cc1nc2cnc(Nc3ccccc3)nc2n(C2CC2)c1=O`, the AC50 entry is “inactive”.
As to `Clc1ccc2c(c1)N(CCCN1CCCC13CCCCC3)c1ccccc1S2`, the activity, negative = inhibition is 10.5% [at 11.4 µM].
As for `c1ccc([C@H](CCN2CCCC2)c2ccccn2)cc1`, the activity, negative = inhibition is 10.4% [at 11.4 µM].
Regarding `O=C(O)C1=CCNCC1`, the AC50 result is “inactive”.
`COc1ccc2cc3[n+](cc2c1OC)CCc1cc2c(cc1-3)OCO2`: the AC50 entry is “inactive”.
Still for that read-out and setting: then `CNCCC=C1c2ccccc2CCc2ccccc21`, with “inactive”; and `O=C(NC(=S)Nc1ccc2c(c1)OCO2)c1ccccc1`, with 3.98 µM (active).
Still for that read-out and setting: then `O=C(CN1CCN(c2ncccn2)CC1)NCCC1=CCCCC1`, with 3.55 µM (active); and `CN[C@]1(C)[C@@H]2CC[C@@H](C2)C1(C)C`, with “inactive”; and `CN1CCCCC1=NCCCn1cnc2c1c(=O)n(C)c(=O)n2C`, with “inactive”.
Turning to `CCc1c2c(nc3ccc(OC)cc13)COC2`, the AC50 result is “inactive”.
Turning to `CCOC(=O)N1CCN(C(=O)CSCc2ccc(Cl)cc2)CC1`, the AC50 entry is “inactive”.
For `Cc1cc(C)c2c(N=NN(C)C)[nH]nc2n1`, the AC50 entry is “inactive”.
On to `COCCNC(=O)C(c1ccc(C)o1)N(CC1CCCO1)C(=O)Cn1nnc2ccccc21` (stereo not given), for which the AC50 result is “inactive”.
Still for that read-out and setting: then `O=C(c1ccncc1)N1CCC2(CCCN(Cc3ccccc3)C2)CC1`, with “inactive”; and `N#C/C(=C\c1ccc(Cl)cc1)c1nc2ncccc2[nH]1`, with 7.08 µM (active).
The same measure, in the same setting: as for `Cc1ccc(-c2nnc(N(C)C(=O)c3cccnc3)s2)cc1`, the figure is 1.41 µM (active); as for `C[C@@H](CCc1ccccc1)NC[C@H](O)c1ccc(O)c(C(N)=O)c1`, “inactive”.
As to `COc1ccc(CCNC[C@H](O)c2ccc(O)cc2)cc1OC`, the AC50 result was “inactive”.
As to `Cc1ccc(C(=O)c2ccc(CC(=O)O)n2C)cc1`, the AC50 entry was “inactive”.
In the case of `O=C(Nc1ccccc1C(=O)Nc1ccc2c(c1)OCO2)c1ccco1`, the half-maximal activity concentration (AC50) was 1.41 µM (active).
In the case of `Cc1cccc(C)c1NC(=O)C(c1ccccc1)N1CCC1=O` (stereo not given), the AC50 result is “inactive”.
Turning to `N#Cc1c(-c2ccccc2)nc(-c2ccccc2)[nH]c1=O`, the concentration at half-maximal activity (AC50) is 0.316 µM (active).
The same measure, in the same setting: as for `Cn1c(CCN2CCCCC2)nc2cc([N+](=O)[O-])ccc21`, the entry is “inactive”; as for `CCOC(=O)CC(=O)CSc1nnc2c(n1)[nH]c1ccccc12`, 8.91 µM (active); as for `O=C(NCCc1ccc(Cl)cc1)C1CCN(S(=O)(=O)N2CCC3(CC2)OCCO3)CC1`, 7.08 µM (active).
Regarding `Cn1c(=O)cc(OCCCC(=O)Nc2cccnc2)c2ccccc21`, the AC50 result is “inactive”.
Take `COc1ccc2[nH]cc(CCNc3ccnc(-c4ccc(N(C)C)cc4)n3)c2c1`: the activity, negative = inhibition was -7.16% [at 2.29 µM].
In the case of `COc1cccc([C@H]2Oc3ccc(OC)cc3/C(=N\O[C@@H](C)c3cn([C@H](CO)Cc4ccccc4)nn3)[C@@H]2O)c1`, the AC50 is 1.58 µM (active).
Take `Nc1c(S(N)(=O)=O)cc(S(N)(=O)=O)cc1S(N)(=O)=O`: the activity, negative = inhibition is -3.4% [at 11.4 µM].
`Clc1ccc(-c2csc(N3CCC(c4ccccc4)C3)n2)cc1` (stereo not given): the concentration at half-maximal activity (AC50) is 14.1 µM (active).
`O=C(CCCCn1c(=O)c2ccccc2n(CC(=O)NC2CCCC2)c1=O)NC1CCCC1`: the AC50 is 10 µM (active).
The same measure, in the same setting: then `CCn1c(SCC(=O)NC2CCCCC2)nc2c(c1=O)SC(C)C2` (stereo not given), with “inactive”.
Turning to `COc1ccc(/C=N/NC(=O)c2ccccc2)cc1CN1CCN(c2ccc(F)cc2)CC1`, the AC50 was 11.2 µM (active).
The same measure, in the same setting: as for `COc1cc(=O)n(C)c2c(OC[C@@H](O)C(C)(C)O)cccc12`, the entry is “inactive”; as for `COc1ccc(NC(=O)N2CC3(CCN(C(=O)c4cccn4C)CC3)C2)cc1`, “inactive”; as for `CCC1(C)Cc2c(sc3nnn(CC(=O)Nc4cccc5ccccc45)c(=O)c23)CO1` (stereo not given), 7.94 µM (active).
With `Cc1ccc(S(=O)(=O)N(C)CC(=O)O/N=C(\N)c2ccccn2)cc1`, the AC50 result is “inactive”.
With `CCC1(C)Nc2ccccc2C(=O)N1O` (stereo not given), the AC50 entry is “inactive”.
Regarding `O=c1c(-c2ccc(Cl)cc2)nc2cnc(N3CCOCC3)nc2n1C1CC1`, the AC50 entry is “inactive”.
On the same count and under the same terms, then `O=c1nc(N2CCOCC2)ccn1-c1nc(-c2ccccc2)oc1-c1ccccc1`, with 4.47 µM (active).
The same measure, in the same setting: as for `Nc1ccc(N2C(=O)c3ccccc3C2=O)c(Cl)c1`, the entry is “inactive”.
As to `COCC(=O)N1CCC[C@@]2(CCN(Cc3ccc(C#N)cc3)C2)C1`, the AC50 entry is “inactive”.
Regarding `COC(=O)N1CCC2(CCCN(c3ccc(-c4ccccc4)cc3)C2)CC1`, the concentration at half-maximal activity (AC50) was 15.8 µM (active).
Turning to `Cc1ccc(-c2csc(N3CCC(NS(=O)(=O)c4ccc5c(c4)OCCO5)CC3)n2)cc1`, the AC50 was 3.55 µM (active).
For the compound `COc1ccccc1N1CCN(Cc2cc(=O)n3ccsc3n2)CC1`, the AC50 entry was “inactive”.
For `Cc1ccccc1Oc1ccc(-c2nc(N)nc(N)n2)cc1`, the concentration at half-maximal activity (AC50) was 8.91 µM (active).
On to `CCOC(=O)C(CC)(CC)C(=O)/C=C/c1ccc(Br)cc1`, for which the concentration at half-maximal activity (AC50) is 5.01 µM (active).
On the same count and under the same terms, then `Cc1ccc(CC(=O)N2CC(C)OC(C)C2)cc1` (stereo not given), with “inactive”.
Consider `Cc1ccc(S(=O)(=O)N[C@H](C(=O)Oc2ccc3c(C(F)(F)F)cc(=O)oc3c2)c2ccccc2)cc1`, for which the concentration at half-maximal activity (AC50) was 10 µM (active).
Consider `CCCCNN`, for which the activity, negative = inhibition was -5.3% [at 11.4 µM].
The same measure, in the same setting: as for `CC1(CCC(=O)OC2CCCCC2)OCCO1`, the figure is -10.2% [at 11.4 µM].
For `O=C(c1ccccc1)c1cc(F)c(N2CCOCC2)cc1Cl`, the AC50 entry was “inactive”.
The same measure, in the same setting: as for `COc1ccccc1C(c1nnnn1C(C)(C)C)N1CCN(Cc2ccncc2)CC1` (stereo not given), the figure is 0.631 µM (active); as for `CCOc1cccc2cc(C(N)=O)c(=NCc3ccccc3)oc12`, “inactive”.
`COc1ccc2c(c1OC)C(=O)N(C(C)C(=O)O)C2=O` (stereo not given): the AC50 result was “inactive”.
Consider `CCOC(=O)C(C)(C)[C@H](O)C(C)C`, for which the activity, negative = inhibition is -6.81% [at 11.4 µM].

For the origin of these results see PubChem BioAssay AID1851 (National Center for Advancing Translational Sciences (NCATS), 2009).
